For eight molecules, growth results are on record in PubChem BioAssay (NCI).

Molecules are shown by their SMILES. The panel holds about 83,000 compounds, 20% with a hit somewhere; the sample as a whole holds those more often.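 Interpretation: 100, growth as untreated; towards 0, rising growth inhibition; 0, no net growth; 0 to -100, cell death. Compounds scoring below 10 were considered active.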 Values without a mark were called inactive. Activity calls are given as the source filed them.

Holding throughout (experiment): NCI-60 one-dose screen, 48 h (100 = growth as untreated, 0 = no growth, -100 = all killed)
Holding throughout (conditions): 10 µM unless noted

The test system of assay [1] is MOLT-4 leukemia.
Assay [2] concerns SR leukemia.
The test system of assay [3] is OVCAR-8 ovarian.
The subject of assay [4] is OVCAR-5 ovarian.
Assay [5] deals with OVCAR-4 ovarian.
For assay [6], the system named is SK-OV-3 ovarian.
Assay [7] relates to IGROV1 ovarian.
The subject of assay [8] is OVCAR-3 ovarian.
For assay [9], the system named is HS 578T breast.
Assay [10] has as its system NCI/ADR-RES ovarian.
The test system of assay [11] is T-47D breast.
The test system of assay [12] is MDA-MB-435 melanoma.
For assay [13], the system named is SW-620 colon.
The subject of assay [14] is MCF7 breast.
Assay [15] has as its system HCT-116 colon.
Assay [16] deals with KM12 colon.
The subject of assay [17] is RPMI-8226 leukemia.
The subject of assay [18] is BT-549 breast.
Assay [19] concerns HCC-2998 colon.

On to `O=C(O)CNCP(=O)(O)O`, for which the growth in assay [1] is 92.4%; in assay [2], 95.3%; in assay [3] it was 104%; in [4] it was 120%; in assay [5], 111%; in assay [6], 113%. Moreover, the growth in assay [7] is 106%; in [8] it was 119%; in assay [9], 121%; in [10], 110%; in [11], 111%; in assay [12], 104%. In addition, the growth was 110% in [13], 96.2% in [14], 103% in [15] and 113% in assay [16].
Turning to `CC1OC(=O)C(C(C)C)NC(=O)C(C(C)C)OC(=O)C(C(C)C)NC(=O)C(C)OC(=O)C(C(C)C)NC(=O)C(C(C)C)OC(=O)C(C(C)C)NC(=O)C(C)OC(=O)C(C(C)C)NC(=O)C(C(C)C)OC(=O)C(C(C)C)NC1=O` (stereo not drawn), the growth is -26.4% (active) in assay [1]; -14.6% (active) in assay [2]; -23.2% (active) in assay [17]; -39.6% (active) in assay [4]; -17% (active) in [5]; -13.3% (active) in [6]. The growth is -25% (active) in assay [7]; -18.9% (active) in assay [8]; -63.9% (active) in assay [9]; 0.571% (active) in assay [10]; -15.2% (active) in assay [11]; -42.5% (active) in assay [18]. Besides, the growth in assay [12] is 3.94% (active); in assay [13], 3.61% (active); in assay [14] it was -31.7% (active); in assay [15], -69% (active); in assay [19], -16.5% (active); in assay [16], 0.9% (active).
For `CNC(=O)CCl`, the growth in assay [1] was 118%; in [2] it was 109%; in [17], 106%; in assay [3] it was 105%; in assay [5], 101%; in assay [6] it was 102%. In addition, the growth in assay [7] was 107%; in assay [8], 113%; in assay [9] it was 104%; in assay [10], 103%; in assay [18], 101%; in assay [12], 101%. The growth in assay [13] was 107%; in assay [14] it was 98.2%; in assay [15], 99.6%; in assay [19] it was 95.1%; in [16] it was 108%.
In the case of `CCCn1cc2c3c(cccc31)[C@H]1C[C@@H](C)CN(C)[C@@H]1C2`, the growth is 77.6% in assay [1]; 71.4% in [2]; 89.1% in assay [3]; 84.4% in assay [4]; 80.6% in assay [5]; 87.9% in assay [6]. Moreover, the growth was 35.1% in [7]; 84.4% in assay [8]; 83.6% in assay [9]; 78.8% in [10]; 72.6% in assay [11]; 89% in [18]. For the same molecule, the growth in [12] was 112%; in assay [13], 90.1%; in assay [14] it was 85%; in assay [15], 53%; in [19], 95.7%; in assay [16] it was 97.6%.
Turning to `CCC(Br)(CC)C(=O)NC(N)=O`, the growth in assay [1] was 99.2%; in assay [2], 105%; in [17], 109%; in [3], 113%; in assay [5] it was 101%; in assay [6] it was 114%. Besides, the growth was 110% in assay [7]; 111% in assay [8]; 106% in assay [9]; 116% in assay [10]; 101% in [11]; 108% in assay [18]. Also, the growth in assay [12] was 102%; in assay [13], 110%; in [15], 93%; in assay [19], 105%; in [16], 104%.
`C=CC[PH+](c1ccccc1)c1ccccc1.C=CC[PH+](c1ccccc1)c1ccccc1.[Pt+2].[S-]c1ncccn1.[S-]c1ncccn1`: the growth in assay [1] is 7.91% (active); in assay [2], 13.5%; in assay [3], 1.96% (active); in assay [4], 14.3%; in assay [5] it was 17.6%; in assay [6], 96.3%. Also, the growth in [7] was 16.3%; in [8], -24.5% (active); in [9] it was 61.6%; in assay [10] it was 39.6%; in assay [11], 2% (active); in assay [18], 64%. Further, the growth in [12] was -48.1% (active); in [13] it was -4.87% (active); in assay [14], 17.2%; in assay [15], -43.8% (active); in [19], 97.5%; in [16] it was 76.7%.
`COC(=O)CCP(CCC(=O)OC)c1ccccc1`: the growth was 113% in assay [1]; 106% in assay [2]; 113% in assay [17]; 105% in [3]; 103% in [5]; 101% in assay [6]. For the same molecule, the growth was 110% in assay [7]; 107% in assay [8]; 114% in [9]; 106% in assay [10]; 112% in [11]; 90% in assay [18]. In addition, the growth is 97.2% in assay [12], 105% in [13], 97.6% in [15] and 111% in [16].
With `O=Cc1cn(Cc2ccccc2)c2ccccc12`, the growth in [1] was 99.8%; in assay [2], 93%; in [3], 85.8%; in [4] it was -20.3% (active); in [5], 55.1%; in assay [6], 61.4%. Moreover, the growth in assay [7] was -21.4% (active); in assay [8], 68.6%; in assay [9], 150%; in assay [10], 82.1%; in assay [11] it was 41.4%; in [18], 95.1%. For the same molecule, the growth was 125% in assay [12]; 92.4% in [13]; 84.8% in assay [14]; 68.4% in [15]; 33.5% in assay [19]; 101% in [16].
